Source: PubChem BioAssay (NCI)
The panel holds about 83,000 compounds, 20% with a hit somewhere; the sample as a whole holds those more often.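 Single-concentration screen, 48 h exposure, 96-well plates. Endpoint: percent growth. Below 10 = active.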 Unmarked numbers belong to inactive results. The source made the active and inactive calls.

Assays:
Assay in all cases: NCI-60 one-dose screen, 48 h (100 = growth as untreated, 0 = no growth, -100 = all killed)
Conditions in all cases: 10 µM
[1] = test system: NCI-H522 lung
[2] = test system: RXF 393 renal
[3] = test system: M14 melanoma
[4] = test system: SK-MEL-5 melanoma
[5] = test system: UO-31 renal
[6] = test system: CCRF-CEM leukemia
[7] = test system: OVCAR-4 ovarian
[8] = test system: T-47D breast
[9] = test system: BT-549 breast
[10] = test system: MDA-MB-435 melanoma
[11] = test system: SW-620 colon
[12] = test system: MCF7 breast
[13] = test system: HCT-116 colon
[14] = test system: HCC-2998 colon
[15] = test system: KM12 colon
[16] = test system: HOP-92 NSCLC
[17] = test system: NCI-H322M lung
[18] = test system: EKVX NSCLC

## Cc1ccc2c(c1)C(=O)/C(=C/c1ccc([N+](=O)[O-])cc1)S2
[1]
  growth: 82.5%
[2]
  growth: 109%
[3]
  growth: 97.3%
[4]
  growth: 95.1%
[5]
  growth: 58.2%
[6]
  growth: 109%
[7]
  growth: 83.4%
[8]
  growth: 86.3%
[9]
  growth: 101%
[10]
  growth: 98.9%
[11]
  growth: 49.4%
[12]
  growth: 3.81% (active)
[13]
  growth: 14.3%
[14]
  growth: 103%
[15]
  growth: 105%

## Fc1ccc(-c2csc(Nc3cccc(Nc4nc(-c5ccc(F)cc5)cs4)c3)n2)cc1
[16]
  growth: 39.2%
[2]
  growth: 75.5%
[4]
  growth: 61.2%
[6]
  growth: 59.1%
[8]
  growth: 7.43% (active)
[9]
  growth: 64%
[10]
  growth: 63.1%
[11]
  growth: 70.3%
[13]
  growth: 57.7%
[14]
  growth: 35.2%
[15]
  growth: 37.6%

## C#C[C@]1(O)CC[C@H]2[C@@H]3CC=C4c5sc(Nc6ccc(N(C)C)cc6)nc5CC[C@]4(C)[C@H]3CC[C@@]21C
[16]
  growth: 9.62% (active)
[2]
  growth: -51.3% (active)
[4]
  growth: 0.6% (active)
[5]
  growth: -45% (active)
[6]
  growth: -1.45% (active)
[8]
  growth: 28.6%
[9]
  growth: -58.8% (active)
[10]
  growth: 5.17% (active)
[11]
  growth: 4.36% (active)
[12]
  growth: -36.2% (active)
[13]
  growth: -77.9% (active)
[14]
  growth: 33.4%
[15]
  growth: 2.83% (active)

## O=C1S/C(=C\c2ccc([N+](=O)[O-])cc2)C(=O)N1CCN1CCCCC1
[16]
  growth: 146%
[2]
  growth: 132%
[4]
  growth: 101%
[5]
  growth: 102%
[6]
  growth: 116%
[7]
  growth: 111%
[8]
  growth: 95.6%
[9]
  growth: 118%
[10]
  growth: 102%
[11]
  growth: 113%
[12]
  growth: 94.2%
[13]
  growth: 105%
[14]
  growth: 104%
[15]
  growth: 105%

## O=C(O)CCN1C(=O)/C(=C/C=C/c2ccc([N+](=O)[O-])o2)SC1=S
[17]
  growth: 31%

## O=C(CC(=O)Nc1ccc(Oc2ncnc3scc(Nc4n[nH]c(=S)s4)c23)cc1)Nc1ccc(Br)cc1
[1]
  growth: 89.6%
[2]
  growth: 129%
[4]
  growth: 98%
[18]
  growth: 101%
[5]
  growth: 85.1%
[6]
  growth: 75.9%
[7]
  growth: 106%
[8]
  growth: 86.3%
[9]
  growth: 108%
[10]
  growth: 103%
[11]
  growth: 101%
[12]
  growth: 86.8%
[13]
  growth: 107%
[14]
  growth: 112%

## COc1ccc(Cn2cc(C#N)c(N)c2C(C)=O)c(OC)c1
[16]
  growth: 85.7%
[2]
  growth: 107%
[4]
  growth: 99.1%
[6]
  growth: 105%
[8]
  growth: 106%
[9]
  growth: 107%
[10]
  growth: 108%
[11]
  growth: 106%
[13]
  growth: 99.2%
[14]
  growth: 106%
[15]
  growth: 106%

## O=C(c1ccccc1)c1ccc2nc(-c3ccccc3Br)[nH]c2c1
[16]
  growth: -90.6% (active)
[2]
  growth: -90.4% (active)
[4]
  growth: -97.6% (active)
[5]
  growth: -99.1% (active)
[6]
  growth: -9.65% (active)
[8]
  growth: -59.3% (active)
[9]
  growth: -76.4% (active)
[10]
  growth: -21% (active)
[11]
  growth: -17.9% (active)
[13]
  growth: -38.8% (active)
[14]
  growth: -96.3% (active)
[15]
  growth: -44.2% (active)

## COc1ccc(C(=O)COc2ccc(NC(=O)Nc3ccccc3)cc2)cc1
[1]
  growth: 58.2%
[2]
  growth: 82.8%
[3]
  growth: 93.6%
[4]
  growth: 94.3%
[18]
  growth: 82.7%
[6]
  growth: 91%
[7]
  growth: 87.2%
[8]
  growth: 65.6%
[9]
  growth: 76.2%
[10]
  growth: 89.4%
[11]
  growth: 101%
[13]
  growth: 91%
[14]
  growth: 105%
[15]
  growth: 91.6%

## O=C(CN1CCN(c2ncnc3c2cnn3-c2ccccc2)CC1)Nc1ccc(Br)cc1
[16]
  growth: 74.6%
[2]
  growth: 76%
[4]
  growth: 9.44% (active)
[18]
  growth: 46.9%
[6]
  growth: 61.6%
[8]
  growth: 41.6%
[9]
  growth: 50%
[10]
  growth: 53.2%
[11]
  growth: 78.1%
[13]
  growth: 52.5%
[14]
  growth: 78.8%
[15]
  growth: 57.5%

## Cn1cc(-c2cc3nc(-c4c[nH]c5ccccc45)cc(N)n3n2)c2cc(Cl)ccc21
[16]
  growth: -81% (active)
[2]
  growth: -82.7% (active)
[4]
  growth: -99% (active)
[6]
  growth: -12.6% (active)
[7]
  growth: -73.8% (active)
[8]
  growth: -85.5% (active)
[9]
  growth: -90.4% (active)
[10]
  growth: -93.1% (active)
[11]
  growth: -61% (active)
[13]
  growth: -84.6% (active)
[14]
  growth: -84.1% (active)
[15]
  growth: -82.2% (active)

## Cc1ccc2sc3c(c2c1)Oc1nc[nH]c(=O)c1C3c1cccc(F)c1 (configuration not stated)
[2]
  growth: 109%
[3]
  growth: 99.4%
[4]
  growth: 96.4%
[18]
  growth: 87.9%
[5]
  growth: 66.3%
[6]
  growth: 107%
[8]
  growth: 83.9%
[9]
  growth: 95.5%
[10]
  growth: 96.1%
[11]
  growth: 102%
[12]
  growth: 60.9%
[13]
  growth: 89.3%
[14]
  growth: 118%
[15]
  growth: 100%

## Cn1cc(-c2nnc(N)nc2-c2c[nH]c3ccc(F)cc23)c2cc(Br)cnc21
[16]
  growth: 26.4%
[2]
  growth: 38.7%
[4]
  growth: 81.9%
[18]
  growth: 94%
[5]
  growth: 43.1%
[6]
  growth: 35.4%
[7]
  growth: 59.6%
[8]
  growth: 44.1%
[9]
  growth: 51.1%
[10]
  growth: 67.2%
[11]
  growth: 68.5%
[13]
  growth: 59.2%
[14]
  growth: 72.8%
[15]
  growth: 61.5%

## Cc1cc(N=C2NC(=O)S/C2=C\c2ccc(F)cc2)n[nH]1
[2]
  growth: -37.4% (active)
[4]
  growth: 16.5%
[18]
  growth: 15.2%
[6]
  growth: 9.4% (active)
[8]
  growth: 18.1%
[9]
  growth: 3.56% (active)
[10]
  growth: -11.3% (active)
[11]
  growth: 20.7%
[13]
  growth: -51.5% (active)
[14]
  growth: 22.4%
[15]
  growth: 28.2%

## O=C(Nc1ccc(OCC(=O)c2ccc(Cl)cc2)cc1)Nc1ccc(Cl)c(C(F)(F)F)c1
[2]
  growth: -60.8% (active)
[3]
  growth: 33.9%
[4]
  growth: 53.8%
[18]
  growth: 16.9%
[5]
  growth: 13.9%
[8]
  growth: 6.1% (active)
[9]
  growth: 76%
[10]
  growth: 51.5%
[11]
  growth: 47.7%
[12]
  growth: 51.4%
[13]
  growth: 50.8%
[14]
  growth: 33.4%
[15]
  growth: 14.9%

## COc1ccc(C2OC[C@@]3(C)C4CC[C@]5(C)C(CC=C6C7CC(C)(C)CC[C@]7(C(=O)O)CC[C@]65C)[C@@]4(C)C[C@@H](O)[C@@H]3O2)cc1 (some centres not stated)
[16]
  growth: 64.8%
[2]
  growth: 89%
[4]
  growth: 80.5%
[18]
  growth: 52.9%
[6]
  growth: 50.3%
[7]
  growth: 86.9%
[8]
  growth: 88.5%
[9]
  growth: 82.4%
[10]
  growth: 97%
[11]
  growth: 69.9%
[13]
  growth: 43.3%
[14]
  growth: 101%
[15]
  growth: 54.4%

## CC1(C)CC(=O)C2=C(C1)N(Cc1ccc(C(=O)O)cc1)C1=C(C(=O)CC(C)(C)C1)C2c1ccc(Cl)cc1
[1]
  growth: 84.9%
[2]
  growth: 111%
[4]
  growth: 99.9%
[18]
  growth: 97.5%
[6]
  growth: 102%
[8]
  growth: 91.9%
[9]
  growth: 93.5%
[10]
  growth: 102%
[11]
  growth: 101%
[13]
  growth: 106%
[14]
  growth: 101%
[15]
  growth: 108%

## COc1ccc(C2c3sc4ccc(C)cc4c3Oc3nc[nH]c(=O)c32)cc1 (configuration not stated)
[1]
  growth: 42.7%
[2]
  growth: 85.7%
[3]
  growth: 73.2%
[4]
  growth: 88.8%
[18]
  growth: 92.7%
[5]
  growth: 64.5%
[6]
  growth: 91.7%
[7]
  growth: 85.3%
[8]
  growth: 83.4%
[9]
  growth: 77.9%
[10]
  growth: -0.755% (active)
[11]
  growth: 67.1%
[13]
  growth: 90.2%
[14]
  growth: 94%
[15]
  growth: 61.1%

## Cc1ccc2c(c1)C(=O)/C(=C/c1c[nH]c3ccccc13)S2
[1]
  growth: 11.2%
[2]
  growth: -28.1% (active)
[3]
  growth: 64.2%
[4]
  growth: 59%
[6]
  growth: 29.2%
[7]
  growth: 40.9%
[8]
  growth: 33.5%
[9]
  growth: 33.8%
[10]
  growth: 43.8%
[11]
  growth: 28.6%
[13]
  growth: 14.2%
[14]
  growth: 65.8%
[15]
  growth: 35.1%

## CC1(C)CC[C@]2(C(=O)O)CC[C@]3(C)C(=CCC4[C@@]5(C)C[C@@H](O)[C@@H]6OC(c7cccc(F)c7)OC[C@@]6(C)C5CC[C@]43C)C2C1 (some centres not stated)
[16]
  growth: 41.9%
[2]
  growth: 67.2%
[4]
  growth: 45.9%
[18]
  growth: 19.2%
[6]
  growth: 32%
[8]
  growth: 38.9%
[9]
  growth: 39%
[10]
  growth: 58.1%
[11]
  growth: 31%
[12]
  growth: 21.5%
[13]
  growth: 9.3% (active)
[14]
  growth: 37.5%
[15]
  growth: 21.3%
